High-throughput results deposited in PubChem BioAssay by several laboratories.
Shown are actives, neighbours in structure and some others; about 3% of the full set was active somewhere.
Peg3 prom inh = Peg3 promoter-driven luciferase inhibitors, primary screen, cell-based, HeLa, luciferase luminescence; HeLa PEG-Prom luciferase reporter, overnight; inhibition, % at 20 µM; actives 1.7% (n = 360,000); AID 588405, 2011;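 active = inhibition of at least 50% at 20 µM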
TRPM1 prom inh = inhibitors of MITF-dependent TRPM1 promoter reporter, primary screen, cell-based, SK-MEL-5, single point, luciferase; SK-MEL-5 TRPM1 promoter luciferase, 24 h; inhibition, % at 12.5 µM; actives 0.83% (n = 330,000);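 active = mean inhibition across replicates of 60% or more, whatever share of single replicates reaches that level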
ABHD5-PLIN5 inh = ABHD5-PLIN5 interaction inhibitors, primary screen, cell lysate, split luciferase complementation, luminescence | Perilipin-5 (Homo sapiens) + 1-acylglycerol-3-phosphate O-acyltransferase ABHD5 (Homo … | actives 0.78% (n = 360,000) | inhibition, % at 4 µM | Split G. princeps luciferase complementation, 4 h;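 active = inhibition above the mean inhibition across every tested compound plus 3 SD, cut at about 22% in these data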;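 note: 0% = DMSO only wells and the 100% control is not disclosed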
Target sequence (Q00G26 whole entry, looked up): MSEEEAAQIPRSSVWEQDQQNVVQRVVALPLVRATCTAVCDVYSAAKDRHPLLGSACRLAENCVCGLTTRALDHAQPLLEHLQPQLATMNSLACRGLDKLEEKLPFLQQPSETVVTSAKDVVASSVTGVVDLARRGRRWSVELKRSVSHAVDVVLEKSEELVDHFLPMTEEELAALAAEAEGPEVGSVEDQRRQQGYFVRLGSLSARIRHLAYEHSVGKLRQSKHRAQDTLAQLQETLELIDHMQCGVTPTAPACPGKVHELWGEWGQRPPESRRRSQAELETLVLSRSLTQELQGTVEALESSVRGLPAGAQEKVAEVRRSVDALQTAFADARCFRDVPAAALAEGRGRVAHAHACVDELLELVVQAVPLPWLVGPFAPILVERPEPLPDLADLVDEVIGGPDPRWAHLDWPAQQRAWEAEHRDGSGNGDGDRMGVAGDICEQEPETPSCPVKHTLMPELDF
Target sequence (Q8WTS1 whole entry, looked up): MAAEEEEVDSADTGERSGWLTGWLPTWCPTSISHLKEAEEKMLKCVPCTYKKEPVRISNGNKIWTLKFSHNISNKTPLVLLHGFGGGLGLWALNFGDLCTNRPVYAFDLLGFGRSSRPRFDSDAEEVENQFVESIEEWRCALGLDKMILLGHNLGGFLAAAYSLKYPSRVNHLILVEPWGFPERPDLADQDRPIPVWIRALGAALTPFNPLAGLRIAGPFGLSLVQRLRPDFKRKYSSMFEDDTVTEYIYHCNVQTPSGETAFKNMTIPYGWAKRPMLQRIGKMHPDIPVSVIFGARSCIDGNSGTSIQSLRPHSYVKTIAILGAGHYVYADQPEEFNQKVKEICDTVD
KKLEB tox = cytotoxicity in KKLEB CF airway cells, primary screen, cytotoxicity control for CF NF-kB inhibitor project, cell-based, uHTS, fluorescence assay plates; KKLEB CF airway cells viability, ATPlite luminescence, overnight; stronger effect = lower value; cells stimulated with P. aeruginosa culture filtrate; actives 0.36% (n = 360,000); activity change (cytotoxicity), % at 5 µM; AID 602141, 2011;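 active = corrected activity change at or below -50% at 5 µM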
HIF-2a inh = HIF-2a reporter inhibitors, primary screen, luminescence, 786-0 RCC cells; 786-0 RCC cells HIF-2a reporter, luciferase luminescence, overnight; inhibition, % at 18.8 µM; actives 0.72% (n = 360,000); AID 624352, 2012;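 active = inhibition of the luminescence signal of 40% or more relative to plate controls, in a single-dose primary screen at 18.75 µM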
CF NFkB block = inhibitors of PAF-induced NF-kB signaling, primary screen, cell-based, GFP fluorescence, uHTS; KKLEB NF-kB-GFP reporter, GFP fluorescence overnight; inhibition, % at 5 µM; actives 0.86% (n = 360,000); AID 588850, 2011;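 active = at least 50% inhibition at 5 µM, scaled per plate between neutral and stimulator controls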;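 note: PAF is a Pseudomonas aeruginosa culture filtrate used as stimulus; plate controls were PAF-stimulated DMSO wells for no effect and unstimulated DMSO wells for full effect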
ABHD5 PLIN5 conf = ABHD5-PLIN5 interaction inhibitors, confirmation, biochemical, luminescence. shares compounds with ABHD5-PLIN5 inh. actives 67% (n = 2,200). inhibition, % at 4 µM. AID 651612, 2012; in the data active = inhibition above about 23%;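 note: 0% = DMSO vehicle wells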
HNF4 split-luc = HNF4 dimerization inhibitors, counter-screen for ABHD5-PLIN5 interaction inhibitor project, biochemical, split-luciferase complementation, luminescence | shares compounds with ABHD5-PLIN5 inh | inhibition, % at 4 µM | actives 77% (n = 2,200);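 active = mean inhibition across replicate wells exceeding the computed hit threshold, cut at about 13% in these data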;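 note: light from luciferase halves that rejoin when HNF4 fusion proteins dimerize; 0% = DMSO only wells and the 100% control is not given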
Mdm2-MdmX confirm = retested Mdm2-MdmX interaction blockers, confirmation, cell-based, luminescence, single concentration, set 2; SaOS-2 split-luciferase Mdm2/MdmX complementation; shares compounds with HIF-2a inh; inhibition, % at 8 µM; actives 99% (n = 740);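 active = mean inhibition of the luminescence signal across two replicates at or above 26 percent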
HIF-2a inh conf = HIF-2a reporter inhibitor retest, confirmation, luminescence, 786-0 RCC cells. shares compounds with HIF-2a inh. HIF-2a luciferase reporter luminescence, overnight. inhibition, % at 18.8 µM. actives 56% (n = 1,800);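 active = mean inhibition across four replicates of at least 40 percent at the single tested concentration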
HIF-1a counter = HIF-1a luciferase reporter signal reduction – MiaPaCa-2 cells, single concentration, counter-screen for HIF-2a inhibitor project, confirmation | shares compounds with HIF-2a inh | MiaPaCa-2 HIF-1a luciferase reporter, desferoxamine, overnight | inhibition, % at 18.8 µM | actives 72% (n = 1,800);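 active = mean inhibition of the reporter signal across four replicates at the single tested dose of 50% or more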
* = called active by the depositor; . = not tested or not shown.

SMILES	Peg3 prom inh	TRPM1 prom inh	ABHD5-PLIN5 inh	KKLEB tox	HIF-2a inh	CF NFkB block	ABHD5 PLIN5 conf	HNF4 split-luc	HIF-2a inh conf	HIF-1a counter	others
O=[N+]([O-])c1cccc2cnccc12	-6	6	-1	-9	10	6	.	.	.	.
O=C(Nc1cccc(-c2cccc(Cl)c2)c1)C1CCN(Cc2ccccn2)CC1	35	-5	5	-8	19	10	.	.	.	.
O=C(C#Cc1ccccc1)c1ccco1	105*	99*	39*	-64*	40*	99*	54*	107*	90*	103*	Mdm2-MdmX confirm=103*
O=C1CN(C(=O)COC(=O)[C@@H]2CCCN2S(=O)(=O)c2ccc(Cl)cc2)c2ccccc2N1	-5	9	-5	-3	7	-6	.	.	.	.
CC(C)CN(C(=O)CN(C)CC(=O)Nc1ccc(Cl)c(C(F)(F)F)c1)c1c(N)n(CC(C)C)c(=O)[nH]c1=O	16	2	7	-7	7	4	.	.	.	.
CC(C)CN(C(=O)CSc1n[nH]c(-c2cccs2)n1)C1CCS(=O)(=O)C1 (stereo not given)	-27	9	-4	12	-43	-4	.	.	.	.
CC1=CC(C)(C)Nc2ccc(OC(=O)C(C)N3C(=O)c4ccccc4C3=O)cc21 (stereo not given)	-18	13	58*	-6	78*	8	90*	24*	90*	94*
CCOC(=O)C(=Cc1c[nH]c2ccc(S(=O)(=O)N(C)C)cc12)C(=O)OCC	33	8	52*	5	56*	42	63*	58*	51*	81*
CC(NC(=O)/C(C#N)=C/c1ccco1)c1ccccc1 (stereo not given)	1	-5	0	-4	-2	3	.	.	.	.
COc1ccc(-c2cc(N)n(S(=O)(=O)c3c(F)c(F)c(F)c(F)c3F)n2)cc1OC	110*	98*	30*	-13	86*	32	50*	6	99*	104*
CCN1CCN(C(=O)/C=C/c2ccc(C(C)C)cc2)CC1	6	-1	9	-1	-4	4	.	.	.	.
O=C1Nc2cc(C(=O)NCCCN3CCOCC3)ccc2S/C1=C/c1ccccc1F	16	-1	10	-8	-3	12	.	.	.	.
CC(O)CC(=O)OC[C@]12CC[C@H]3[C@@](C)(CC[C@H]4C(C)(C)CCC[C@]34C)[C@@H]1CC(C1=CC(=O)OC1O)O2 (stereo not given in full)	99*	.	80*	-88*	93*	104*	97*	71*	96*	107*
CCc1ccc(/C=C2\SC(=S)N(CCCC(=O)N3CCN(C)CC3)C2=O)cc1	25	.	7	-15	38	22	.	.	.	.
CN(C)CCCNC(=O)c1ccc(-c2nc(-c3ccc(Cl)cc3)cs2)cc1	103*	83*	27*	-24	88*	6	22*	2	-175	106*
Cc1cc(NC(=O)CCCS(=O)(=O)c2nc(-c3cccs3)cc(C(F)(F)F)n2)no1	106*	95*	47*	-53*	94*	90*	74*	100*	56*	104*
COc1cc(/C=C(/C(=O)c2cccs2)c2nc3ccccc3[nH]2)ccc1O	103*	46	35*	-2	68*	34	76*	68*	9	104*
COc1cc(C=C2C(=O)C=CC2=O)ccc1O	.	.	99*	.	84*	.	94*	108*	99*	95*
O=C(Nc1ccccc1)C1=C(c2ccccc2)S(=O)(=O)CCS1(=O)=O	109*	81*	88*	-83*	72*	85*	100*	108*	45*	86*
C=CCN(c1ccccc1)S(=O)(=O)c1cccc(C(=O)NCC(c2cccs2)N2CCOCC2)c1 (stereo not given)	12	23	10	2	4	20	.	.	.	.
O=C(OCC#CCSc1nnc(-c2cccc3ccccc23)o1)c1ccc2ccccc2c1	-46	-15	-9	-4	-37	-4	.	.	.	.
O=C(CNC(=O)c1ccccc1Cl)OC1CCOC1=O (stereo not given)	2	0	3	-6	15	-10	.	.	.	.
O=C(/C=C/c1ccc2c(c1)OCO2)Nc1cccnc1	-156	-83	3	12	-157	-39	.	.	.	.
CCn1c(SCC(=O)NC2=NCCS2)nnc1C(C)NC(=O)c1ccccc1Br (stereo not given)	10	9	-1	-12	-3	-11	.	.	.	.
O=C(O)/C=C/C(=O)c1ccc2c(c1)CCc1ccccc1-2	100*	.	95*	3	50*	64*	104*	110*	57*	103*
O=C(CCCN1C(=O)/C(=C/c2ccco2)SC1=S)Nc1cccc(C(=O)O)c1	5	-11	12	3	14	-7	.	.	.	.
COC(=O)C(=C/C(C)=C/c1cccnc1)C(=O)OC	60*	45	34*	8	43*	21	54*	53*	26	13
O=C1/C(=C\c2cccnc2)Sc2ccccc21	-60	-4	19	6	-41	-27	.	.	.	.
ON=C(CCc1ccccc1)CCc1ccccc1	-14	1	-2	12	-17	17	.	.	.	.
O=C(NCc1cccnc1)/C(=C/c1ccc(-c2cccc(Cl)c2)o1)S(=O)(=O)c1ccccc1	15	-19	48*	-13	43*	6	40*	39*	34	30	Mdm2-MdmX confirm=103*
